# Experimental data taken from the supplement of paper PMC10037445.
# The full ranking holds about 2,900 compounds; the median of “NF-kB SEAP reporter activity, fold change vs agonist alone” is about 0.99, and the highest 2% start at about 2.6. The sample holds the highest values, similar compounds and a random draw of the others, so the mix is not that of the screen.
# What was measured:
# RAW-Dual [1] = experiment: NF-kB SEAP reporter activity, fold change vs agonist alone; higher = enhanced NF-kB activity
# Method in brief: (§1)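 RAW-Dual macrophages (50,000 cells/well in DMEM, 384-well plates) received 50 nL of library stock by pin tool, then a PRR agonist 1 h later, and were kept at 37 °C, 5% CO2. After 20 hours, supernatant was read for IRF by QuantiLuc luminescence and for NF-κB by QuantiBlue absorbance at 620 nm. Reporter activity is fold change over agonist-alone wells. Cytotoxic wells had IncuCyte confluency below 70% of agonist controls in both mask sets.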
# RAW-Dual [2] = experiment: NF-kB SEAP reporter activity, fold change vs agonist alone; cytotoxicity flag (confluency mask): cytotoxic (confluency <70% of control); library stock concentration (final ~1000-fold dilution): 10 mM; higher = enhanced NF-kB activity
# Method in brief: as §1
# RAW-Dual [3] = experiment: NF-kB SEAP reporter activity, fold change vs agonist alone; cytotoxicity flag (confluency mask): not cytotoxic; library stock concentration (final ~1000-fold dilution): 10 mM; higher = enhanced NF-kB activity
# Method in brief: as §1
# RAW-Dual [4] = experiment: NF-kB SEAP reporter activity, fold change vs agonist alone; cytotoxicity flag (confluency mask): not cytotoxic; library stock concentration (final ~1000-fold dilution): .1 mM; higher = enhanced NF-kB activity
# Method in brief: as §1
# [5] = agonist: ODN 1826 (TLR9) 0.5 ug/mL
# [6] = agonist: Pam2CSK4 (TLR2/6) 0.1 ug/mL
# [7] = agonist: Pam3CSK4 (TLR2/1) 0.1 ug/mL
# [8] = library stock concentration (final ~1000-fold dilution): 10 mM, cytotoxicity flag (confluency mask): not cytotoxic, agonist: Imiquimod (TLR7) […]
# [9] = library stock concentration (final ~1000-fold dilution): 10 mM, cytotoxicity flag (confluency mask): not cytotoxic, agonist: MPLA (TLR4) […]
structure (smiles),measurement,setting,value
Cc1sc2c(c1C)C(c1ccc(Cl)cc1)=NC(CC(=O)OC(C)(C)C)c1nnc(C)n1-2 (stereo not drawn),NF-kB SEAP reporter activity,"RAW-Dual [1]; library stock concentration (final ~1000-fold dilution): 10 mM, cytotoxicity flag (confluency mask): cytotoxic (confluency <70% of control), agonist: Imiquimod (TLR7) […]",2.49
same,NF-kB SEAP reporter activity,"RAW-Dual [1]; library stock concentration (final ~1000-fold dilution): 10 mM, cytotoxicity flag (confluency mask): cytotoxic (confluency <70% of control), agonist: MPLA (TLR4) […]",2.26
same,NF-kB SEAP reporter activity,RAW-Dual [2]; agonist: LPS (TLR4) 0.1 ug/mL,2.05
same,NF-kB SEAP reporter activity,RAW-Dual [2]; [5],1.9
same,NF-kB SEAP reporter activity,RAW-Dual [2]; [6],0.784
same,NF-kB SEAP reporter activity,RAW-Dual [2]; [7],1.19
Cc1sc2c(c1C)C(c1ccc(Cl)cc1)=NC(CC(N)=O)c1nnc(C)n1-2 (stereo not drawn),NF-kB SEAP reporter activity,RAW-Dual [1]; [8],1.43
same,NF-kB SEAP reporter activity,RAW-Dual [1]; [9],2.38
same,NF-kB SEAP reporter activity,RAW-Dual [3]; agonist: LPS (TLR4) 0.1 ug/mL,2.51
same,NF-kB SEAP reporter activity,RAW-Dual [3]; [5],1.97
same,NF-kB SEAP reporter activity,RAW-Dual [3]; [6],0.734
same,NF-kB SEAP reporter activity,RAW-Dual [3]; [7],1.69
CCNC(=O)CC1N=C(c2ccc(Cl)cc2)c2cc(OC)ccc2-n2c(C)nnc21 (stereo not drawn),NF-kB SEAP reporter activity,RAW-Dual [1]; [8],1.41
same,NF-kB SEAP reporter activity,RAW-Dual [1]; [9],2.47
same,NF-kB SEAP reporter activity,RAW-Dual [3]; agonist: LPS (TLR4) 0.1 ug/mL,2.57
same,NF-kB SEAP reporter activity,RAW-Dual [3]; [5],1.9
same,NF-kB SEAP reporter activity,RAW-Dual [3]; [6],0.886
same,NF-kB SEAP reporter activity,RAW-Dual [3]; [7],1.43
Cc1sc2c(c1C)C(c1ccc(Cl)cc1)=NC(CC(=O)Nc1ccc(O)cc1)c1nnc(C)n1-2 (stereo not drawn),NF-kB SEAP reporter activity,RAW-Dual [1]; [8],1.49
same,NF-kB SEAP reporter activity,RAW-Dual [1]; [9],2.56
same,NF-kB SEAP reporter activity,RAW-Dual [3]; agonist: LPS (TLR4) 0.1 ug/mL,3.19
same,NF-kB SEAP reporter activity,RAW-Dual [3]; [5],2.24
same,NF-kB SEAP reporter activity,RAW-Dual [3]; [6],0.856
same,NF-kB SEAP reporter activity,RAW-Dual [3]; [7],1.74
COc1ccc2c(c[n+](C)c3c4cc5c(cc4ccc23)OCO5)c1OC.Cl,NF-kB SEAP reporter activity,RAW-Dual [1]; [8],0.228
same,NF-kB SEAP reporter activity,RAW-Dual [1]; [9],0.224
same,NF-kB SEAP reporter activity,RAW-Dual [3]; agonist: LPS (TLR4) 0.1 ug/mL,0.278
same,NF-kB SEAP reporter activity,RAW-Dual [3]; [5],0.195
same,NF-kB SEAP reporter activity,RAW-Dual [3]; [6],0.15
same,NF-kB SEAP reporter activity,RAW-Dual [3]; [7],0.163
O=c1[nH]c2ccccc2n1C1CCN(Cc2ccc(-c3nc4cc5nc[nH]c5cc4nc3-c3ccccc3)cc2)CC1,NF-kB SEAP reporter activity,RAW-Dual [1]; [8],0.45
same,NF-kB SEAP reporter activity,RAW-Dual [1]; [9],1.05
same,NF-kB SEAP reporter activity,RAW-Dual [3]; agonist: LPS (TLR4) 0.1 ug/mL,1.2
same,NF-kB SEAP reporter activity,RAW-Dual [3]; [5],0.187
same,NF-kB SEAP reporter activity,RAW-Dual [3]; [6],0.317
same,NF-kB SEAP reporter activity,RAW-Dual [3]; [7],0.427
Br.COc1ccc2c(c1)C13CCCCC1C(C2)N(C)CC3.O (stereo not drawn),NF-kB SEAP reporter activity,RAW-Dual [1]; [9],0.902
same,NF-kB SEAP reporter activity,RAW-Dual [3]; agonist: LPS (TLR4) 0.1 ug/mL,0.802
same,NF-kB SEAP reporter activity,RAW-Dual [3]; [5],0.615
same,NF-kB SEAP reporter activity,RAW-Dual [3]; [6],0.806
same,NF-kB SEAP reporter activity,RAW-Dual [3]; [7],0.824
Br.CN1C2CC(OC(=O)C(CO)c3ccccc3)CC1C1OC12.O.O.O (stereo not drawn),NF-kB SEAP reporter activity,RAW-Dual [1]; [8],0.88
same,NF-kB SEAP reporter activity,RAW-Dual [1]; [9],1.09
same,NF-kB SEAP reporter activity,RAW-Dual [3]; agonist: LPS (TLR4) 0.1 ug/mL,0.989
same,NF-kB SEAP reporter activity,RAW-Dual [3]; [5],0.789
same,NF-kB SEAP reporter activity,RAW-Dual [3]; [6],1.04
same,NF-kB SEAP reporter activity,RAW-Dual [3]; [7],1.12
Cc1cccc(-c2ccnc3c(C(N)=O)cnn23)c1,NF-kB SEAP reporter activity,"RAW-Dual [1]; library stock concentration (final ~1000-fold dilution): .1 mM, cytotoxicity flag (confluency mask): not cytotoxic, agonist: Imiquimod (TLR7) […]",0.791
same,NF-kB SEAP reporter activity,"RAW-Dual [1]; library stock concentration (final ~1000-fold dilution): .1 mM, cytotoxicity flag (confluency mask): not cytotoxic, agonist: MPLA (TLR4) […]",1.15
same,NF-kB SEAP reporter activity,RAW-Dual [4]; agonist: LPS (TLR4) 0.1 ug/mL,1.21
same,NF-kB SEAP reporter activity,RAW-Dual [4]; [5],1.28
same,NF-kB SEAP reporter activity,RAW-Dual [4]; [6],1.25
same,NF-kB SEAP reporter activity,RAW-Dual [4]; [7],1.13
